The campaign covered roughly 200,000 compounds. About 18,000 (9%) were called active. Only a selection was taken, and actives are over-represented in it overall. Values without a mark were called inactive. Rule as the data show it: active = inhibition above about 50%; inactive = the rest.

The text below walks through data of PubChem BioAssay AID1063 (University of Pittsburgh Molecular Library Screening Center, 2008).

The nature of the test: antileishmanial activity against promastigotes – primary screen (AID 1063).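 Also: promastigotes grown with compound for 44 hours at 28 °C.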 The note with it: Leishmania major promastigotes, resazurin fluorescence viability; at 10 µM; stronger effect = higher value. On the technique in general: Resazurin is reduced to fluorescent resorufin, in cell work by metabolically active cells.
Broadly, the inhibition is the change of the read-out against control, counted positive when it falls. In the case of `CN(C)c1nc(N)nc(Cn2nnc(-c3ccc(C(F)(F)F)cc3)n2)n1`, the inhibition was -9.02%.

Take `Cc1ccc2[nH]c3c(c2c1)CN(C(=O)CN1CCN(c2ccccc2)CC1)CC3`: the inhibition was 69.5% (active).

`Cc1cc(C)nc(NS(=O)(=O)c2ccc(N/C=C\C(=O)c3cccs3)cc2)n1`: the inhibition is 4.34%.

As to `Cc1ccc(Cl)cc1NC(=O)C1CCN(S(C)(=O)=O)CC1`, the inhibition is 2.22%.

Regarding `N#CC1=C(SCc2ccc(C#N)cc2)N=C(N)C(c2nc(-c3ccccc3)cs2)C12CCCCC2` (centres undefined), the inhibition was 98% (active).

Take `CCOC(=O)C1(Cc2ccc(Cl)cc2)CCN(C(=O)C2=NNC(=O)CC2)CC1`: the inhibition was 0.36%.

Turning to `Cc1ccsc1C(=O)N/N=C/c1ccc([N+](=O)[O-])cc1`, the inhibition is -8.42%.

Consider `CCn1c(SCC(=O)N(C)C2CCS(=O)(=O)C2)nnc1-c1cccs1` (centres undefined), for which the inhibition is -1.56%.

In the case of `O=C(Cc1cc(=O)[nH][nH]1)N/N=C/c1ccccc1[N+](=O)[O-]`, the inhibition is -6.04%.

In the case of `Cc1cccc(-n2cnc(C(=O)NNC(=S)Nc3ccccc3)c2)n1`, the inhibition was 87% (active).

`COc1ccc(Cl)cc1C(=O)NNC(=S)NC1CCCC1`: the inhibition was 17.1%.

Take `COc1cccc2sc(NNC(=O)c3nc4ccccc4s3)nc12`: the inhibition is 48.5%.

On to `CCNS(=O)(=O)c1ccc(NC(=O)Nc2cccc(C(F)(F)F)c2)cc1`, for which the inhibition is 31.4%.

As to `Cc1ccc(C)n1NC(=O)c1ccc([N+](=O)[O-])cc1`, the inhibition is -0.24%.

In the case of `COc1ccc(N2C(=O)CC(Nc3ccc(F)cc3)C2=O)c([N+](=O)[O-])c1` (centres undefined), the inhibition is -0.61%.

In the case of `CC(=O)c1ccc(NC(=O)Nc2ccc([N+](=O)[O-])cc2C)cc1`, the inhibition was -1.56%.

`Cc1nn2cc(-c3ccc(Cl)cc3)cnc2c1Br`: the inhibition was -2.01%.

Turning to `COC(=O)C(=Nc1ccccc1)/C(C(=O)C(=O)N(C)c1ccccc1)=C(\O)c1ccc(Cl)cc1`, the inhibition is -4.81%.

Take `O=C(ON=C1CCN(S(=O)(=O)c2ccccc2)CC1)c1ccc(Cl)cc1`: the inhibition is -6.64%.

Regarding `C/C(=N\NC(=S)NCc1ccccc1)C1CCCCC1`, the inhibition was 89.9% (active).

For `Cc1nccn1CCCNC(=O)CC1C(=O)NCCN1Cc1ccc(Cl)c(F)c1` (centres undefined), the inhibition is 5.03%.

Take `O=C(C(=O)N1CCc2ccccc2C1)c1c[nH]c2ccccc12`: the inhibition is 4.91%.

For `OCCCC1CCCCN1Cc1nc(Cc2ccccc2Cl)no1` (centres undefined), the inhibition was -4.56%.

Regarding `COc1ccc(CC(=O)N/N=C(\C)c2ccccn2)cc1`, the inhibition was 75.9% (active).

Regarding `CCOc1ccc(C(=O)NC(=S)Nc2ccc(N3CCOCC3)c(Cl)c2)cc1[N+](=O)[O-]`, the inhibition was 100% (active).

With `CCN1CCN(CC(=O)c2cc(OC)c(OC)c(OC)c2)CC1`, the inhibition was -5.32%.

For `O=C(Nc1ccc2oc(-c3ccc4ccccc4c3)nc2c1)c1cccs1`, the inhibition was -1.1%.

Take `CCc1cccc(OC2OC(CO)C(O)C(O)C2NC(C)=O)c1` (centres undefined): the inhibition was -8.46%.

In the case of `Nc1nnc(SCn2nnc3ccccc3c2=O)s1`, the inhibition is -7.44%.

`COc1ccc(C2c3[nH]c4ccccc4c3CCN2CCCn2cccn2)cc1C` (centres undefined): the inhibition is 16.8%.

In the case of `COc1ccc(OC)c(NC(=S)N2CCc3ccccc3C2)c1`, the inhibition was 5.86%.

In the case of `O=c1cc(CO)oc(CN2CCC(Cc3ccccc3)CC2)c1O`, the inhibition was -2.15%.

As for `O=C(CSc1nc2[nH]ncc2c(=O)n1-c1ccccc1)N1CCCc2ccccc21`, the inhibition was 15.2%.

In the case of `Cc1cccc(N=C2NN=C(c3c[nH]c4ccccc34)CS2)c1`, the inhibition was 64.9% (active).

As for `COC(=O)C1=C(C)NC(=O)/C1=C/c1ccc(CNS(=O)(=O)c2ccc(C)cc2)o1`, the inhibition was 15.8%.

With `Cn1c(N)cc(-c2ccc(F)cc2)c(C#N)c1=O`, the inhibition is 0.6%.

For the molecule `Brc1ccc(-c2csc(N/N=C/c3ccc4c(c3)OCO4)n2)cc1`, the inhibition was 1.9%.

As to `Fc1ccc(Cn2nnnc2C(c2cccs2)N2CCCCCC2)cc1` (centres undefined), the inhibition is 5.18%.

As to `COc1cc(SC#N)ccc1N=Cc1c(C)[nH]n(-c2ccc(C)cc2)c1=O`, the inhibition is 100% (active).

Consider `Cc1cccc(-n2c(Cc3cc(=O)[nH]c(=O)[nH]3)nnc2SCC(=O)Nc2cccc(C(F)(F)F)c2)c1`, for which the inhibition is -1.75%.

As to `O=C(NC(=S)Nc1ccc(S(=O)(=O)N2CCOCC2)cc1)c1ccccc1[N+](=O)[O-]`, the inhibition is 5.68%.

In the case of `CCOc1ccccc1/C=N/NC(=O)CNC(=O)COc1ccccc1`, the inhibition is -1.93%.

Consider `O=C(Nc1cccc(NC(=O)c2ccco2)c1)c1cnccn1`, for which the inhibition was 20.6%.

Take `Cc1cc(C)nc(N2CCC(C(=O)Nc3ccc4c(c3)OCCO4)CC2)n1`: the inhibition is -3.98%.

As to `COc1ccccc1CNC(=O)c1ccc(SC)cc1OC`, the inhibition was 66.9% (active).

`CCOC(=O)N1CCN(Cc2nc3ccc([N+](=O)[O-])cc3c(=O)n2-c2cccc(OC)c2)CC1`: the inhibition is 8.07%.

For `CCCC(O)(c1ccc(OC)cc1)C(CN(C)C)c1ccccc1` (centres undefined), the inhibition was -1.91%.

In the case of `O=C(Nc1cc(S(=O)(=O)N2CCOCC2)ccc1Cl)c1cc(=O)c2ccccc2o1`, the inhibition is 31.5%.

On to `Cc1ccnc(NC(=O)CCCOc2ccccc2)c1`, for which the inhibition is -3.55%.

In the case of `O=C(C1CCN(S(=O)(=O)Cc2ccccc2)CC1)N1CCCc2ccccc21`, the inhibition was 24.6%.

Take `Cc1ccccc1C(=O)Nc1ccc(N2CCCCCC2)cc1`: the inhibition is 89.4% (active).

For the molecule `COc1ccc(/C=N/Nc2nc3ccccc3c(=O)[nH]2)cc1`, the inhibition is 36.7%.

As for `CSc1ccccc1C(=O)NCc1ccccc1`, the inhibition is -0.25%.

Turning to `COc1cccc2c(N/N=C/c3ccco3)cc(C)nc12`, the inhibition was 2.22%.

For `Oc1ccc(N2CCN(C(=S)NCc3ccccc3)CC2)cc1`, the inhibition was 53.4% (active).

For `CSc1nc2nc(-c3cccc(C(F)(F)F)c3)ccn2n1`, the inhibition is -7.55%.

As to `O=C(Nc1ccc2c(c1)CCC2)c1ccc(Br)s1`, the inhibition was 14.6%.

In the case of `COCCN(C(=S)Nc1ccccc1OC)C1CCN(C(C)C)CC1`, the inhibition is -1.11%.

For the molecule `CCN(CCn1cccn1)C(=O)CC1C(=O)NCCN1Cc1cccc(OC)c1OC` (centres undefined), the inhibition is 5.31%.

In the case of `Cc1noc(C)c1CSCC(=O)Nc1nc2ccc(Oc3ccccc3)cc2s1`, the inhibition is 2.23%.

`O=C(O/N=C(/c1ccccc1)c1ccncc1)c1ccccc1[N+](=O)[O-]`: the inhibition was -5.52%.

As to `CCC(C)N(C(=O)COC(=O)C1C(C(=O)OC)=C(C)NC(C)=C1C(=O)OC)C1CCS(=O)(=O)C1` (centres undefined), the inhibition is -3.21%.

`C=CCN(C(=O)c1cc(C)cc(C)c1)C1(C(=O)Nc2ccccc2)CCN(C(C)C)CC1`: the inhibition is 6.23%.

As for `COc1ccc2c(c1)C(c1cccs1)=NNC(c1cccnc1)=N2`, the inhibition is 23.7%.

`Cc1[nH]c2ccccc2c1-c1ccc(Cl)nn1`: the inhibition was -2.46%.

For `c1ccc(Cc2cc[n+](Cc3ccccc3)cc2)cc1`, the inhibition is 52% (active).

On to `CCC(C)NC(=O)CN(C1CCCCC1)S(C)(=O)=O` (centres undefined), for which the inhibition was 1.28%.

Turning to `CCOC(=O)C1CCCN(C(=O)COc2ccc(N(C)S(=O)(=O)c3ccc(C)cc3)cc2)C1` (centres undefined), the inhibition was 27.7%.

As for `Cc1cccc2cc(CN(C(=O)c3cccs3)c3ccccc3)c(=O)[nH]c12`, the inhibition was -3.04%.

With `COc1ncnc2sc3c(c12)CCCC3`, the inhibition is -1.31%.

Consider `COc1ccc(C2C(C(C)=O)=C(O)C(=O)N2CCc2c[nH]c3ccccc23)cc1` (centres undefined), for which the inhibition was -4.35%.

For `CCCC/S(C)=N/S(=O)(=O)c1ccc(C)cc1` (centres undefined), the inhibition is -10.2%.

As for `COC(=O)COc1ccc(S(=O)(=O)N2CCOCC2)cc1`, the inhibition is -7.05%.

Consider `CC1=NNC(=O)C1CCC(=O)N/N=C\c1cccc(Cl)c1` (centres undefined), for which the inhibition was 0.75%.

As to `CCN(CC)c1ccc2oc(=O)c(C)nc2c1`, the inhibition was 96.6% (active).

Turning to `C=CCN1C2CCCC1CC(NC(=S)Nc1cccc(OC)c1)C2` (centres undefined), the inhibition was 54.3% (active).

Consider `COc1ccc(-n2cnc3cc(C(=O)NC4CCCC4)ccc32)cc1`, for which the inhibition is 1.49%.

`COc1ccccc1CNC(=O)CN1CCC(n2cnc3cc(F)ccc32)CC1`: the inhibition was 0.36%.

Turning to `CC1=C(C)C(=O)OC(C(C)C2CCC3C4CC=C5CC(OC6OC(COC7OC(CO)C(O)C(O)C7O)C(O)C(O)C6O)CC(O)C5(C)C4CCC23C)C1` (centres undefined), the inhibition is -11.1%.

`Cc1nc2nc(CSc3nc4ccccc4s3)cc(=O)n2[nH]1`: the inhibition is 1.29%.

`O=C(Nc1ccccc1C(=O)N1CCOCC1)c1ccc(CSc2ccccc2)cc1`: the inhibition is 15.2%.

For `C=CCn1c(SCC(=O)CC(=O)OCC)nc2cc(C(=O)N3CCC(C(N)=O)CC3)ccc2c1=O`, the inhibition was -4.29%.

Regarding `O=C1CCC/C(=N\NC(=O)NC2CCCCC2)C1`, the inhibition was -1.59%.

In the case of `COCCN(C(=O)CCC(=O)Nc1nccs1)C(C(=O)NC(C)(C)C)c1ccc(Cl)cc1` (centres undefined), the inhibition is -1.47%.

Take `Clc1cccc(CN2COc3c(cc(Cl)c4cccnc34)C2)c1`: the inhibition was 101% (active).

As to `O=C(CN1C(=O)C2C3C=CC(C3)C2C1=O)NCCc1ccccc1Cl` (centres undefined), the inhibition is 0.65%.

Regarding `CC1CCCCN1C(=S)NCc1ccccc1` (centres undefined), the inhibition is -0.34%.

With `CC(C)(C)C(=O)NCCCNc1ccc([N+](=O)[O-])cc1`, the inhibition is -6.51%.

For the molecule `N/C(=N/O)c1cccn1Cc1ccccc1[N+](=O)[O-]`, the inhibition is -1.66%.

Turning to `Cc1ccc(C(=O)NCC(=O)O)s1`, the inhibition is -10.9%.

As for `CS(=O)(=O)N(CC(=O)N1CCCC1)Cc1ccccc1`, the inhibition is -5.77%.

As for `C=CCN(CC=C)C(=O)COC(=O)c1n[nH]c2ccccc12`, the inhibition was 1.59%.

Regarding `COC(C(=O)Nc1ccc(S(=O)(=O)Nc2ccc(C)c(C)c2)cc1)c1ccccc1` (centres undefined), the inhibition was 56.7% (active).

For the molecule `Cc1cc(/C=C2/NC(=O)NC2=O)c(C)n1-c1cccnc1`, the inhibition was 60.6% (active).

With `COc1ccccc1NC(=O)CCCc1c[nH]c2ccccc12`, the inhibition was -1.94%.

Turning to `CC(=O)c1ccc(NC(=S)NC(=O)CC(C)C)cc1`, the inhibition is -4.65%.

Take `CN(Cc1ccc2nsnc2c1)Cc1nc(Cc2cccc(F)c2)no1`: the inhibition is -4.63%.

Turning to `CCc1ccc(NC(=O)Cn2nc(C)c([N+](=O)[O-])c2C)cc1`, the inhibition is 6.59%.

As for `CCn1cc(C(=O)NCCCN2CCCCCC2)c(=O)c2cc(S(=O)(=O)N3CCc4ccccc4C3)ccc21`, the inhibition was 89.7% (active).
